Laboratory results taken from PubChem BioAssay AID1159580 (chemical genetic matrix, 2015).
Where “and” joins values, the source holds several entries; their conditions need not be identical. Equal values may be shown once. The whole screen tested about 5,500 compounds, of which about 2,000 (36%) were called active. Another 18% or so got no clear call; they are omitted. No stated cut-off is given here; in the data, active means normalized growth mostly below about 0.91 (no sharp cut-off); inconclusive means no clear call, values can overlap the other calls; inactive means mostly above about 0.92. The list shows a part of the results.

Test: chemical genetic growth profiling, strain panel (AID 1159580);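 further: tested at 20 µM; growth read once vehicle control cultures reached saturation at 30 °C; 1 = growth at the plate median or of vehicle wells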
Conditions: S. cerevisiae deletion strains, growth OD

Measured: normalized growth

COc1cc(OC)c2c(c1Cl)OC1(C2=O)C(O)=CC(=O)CC1C (stereo unspecified)
inactive: locus YAL021C, strain ccr4, stronger effect = lower value 1.02 | locus YAL026C, strain drs2, stronger effect = lower value 1.01 | locus YAL030W, strain snc1, stronger effect = lower value 1.01 | locus YBL061C, strain skt5, stronger effect = lower value 1.01 | locus YBR009C, strain hhf1, stronger effect = lower value 1.01 | locus YBR021W, strain FUR4, stronger effect = lower value 1.04 | locus YBR023C, strain chs3, stronger effect = lower value 1.01 | locus YBR171W, strain sec66, stronger effect = lower value 1.03 | locus YBR229C, strain ROT2, stronger effect = lower value 1.02 | locus YBR231C, strain swc5, stronger effect = lower value 1.01 | locus YBR279W, strain paf1, stronger effect = lower value 1.01 | locus YCL011C, strain gbp2, stronger effect = lower value 1.02 | locus YCL016C, strain dcc1, stronger effect = lower value 1.01 | locus YCL029C, strain bik1, stronger effect = lower value 1.01 | locus YCL061C, strain MRC1, stronger effect = lower value 1.01 | locus YCL069W, strain vba3, stronger effect = lower value 1.01 | locus YCR088W, strain abp1, stronger effect = lower value 1.01 | locus YDL005C, strain med2, stronger effect = lower value 1.01 | locus YDL035C, strain GPR1, stronger effect = lower value 1.04 | locus YDL040C, strain nat1, stronger effect = lower value 1.01 | locus YDL074C, strain BRE1, stronger effect = lower value 1.07 | locus YDL101C, strain DUN1, stronger effect = lower value 1.03 | locus YDL134C, strain PPH21, stronger effect = lower value 1.01 | locus YDL185W, strain tfp1, stronger effect = lower value 0.981 | locus YDL192W, strain arf1, stronger effect = lower value 1.02 | locus YDR001C, strain nth1, stronger effect = lower value 1.01 | locus YDR069C, strain doa4, stronger effect = lower value 1.01 | locus YDR101C, strain arx1, stronger effect = lower value 1.02 | locus YDR137W, strain rgp1, stronger effect = lower value 1.02 | locus YDR159W, strain sac3, stronger effect = lower value 1.02 | locus YDR162C, strain NBP2, stronger effect = lower value 1.05 | locus YDR195W, strain ref2 1.03 | locus YDR297W, strain sur2, stronger effect = lower value 1.01 | locus YDR318W, strain mcm21, stronger effect = lower value 1 | locus YDR334W, strain swr1, stronger effect = lower value 1.01 | locus YDR335W, strain msn5, stronger effect = lower value 1.02 | locus YDR388W, stronger effect = lower value 1.01 | locus YDR392W, strain spt3, stronger effect = lower value 1.01 | locus YDR502C, strain sam2, stronger effect = lower value 0.986 | locus YEL003W, strain gim4, stronger effect = lower value 1.01 | locus YEL037C, strain rad23, stronger effect = lower value 1 | locus YEL061C, strain CIN8 (second series), stronger effect = lower value 1.01 | locus YER015W, strain faa2, stronger effect = lower value 1.01 | locus YER016W, strain bim1, stronger effect = lower value 1.02 | locus YER110C, stronger effect = lower value 0.977 | locus YER111C, strain swi4, stronger effect = lower value 1.01 | locus YER155C, strain BEM2 (second series), stronger effect = lower value 1.03 | locus YER155C, strain BEM2, stronger effect = lower value 1.02 | locus YER167W, strain BCK2, stronger effect = lower value 1.02 | locus YFR010W, strain ubp6, stronger effect = lower value 1.01 | locus YGL078C, strain dbp3, stronger effect = lower value 0.978 | locus YGL086W, strain mad1, stronger effect = lower value 1.01 | locus YGL167C, strain pmr1, stronger effect = lower value 1.02 | locus YGL173C, strain kem1, stronger effect = lower value 1.01 | locus YGL227W, strain vid30, stronger effect = lower value 1.01 | locus YGL240W, strain doc1, stronger effect = lower value 1 | locus YGL248W, strain PDE1, stronger effect = lower value 1.02 | locus YGL253W, strain hxk2, stronger effect = lower value 1.01 | locus YGR135W, strain pre9, stronger effect = lower value 0.983 | locus YGR252W, strain gcn5, stronger effect = lower value 0.915 | locus YHR013C, strain ard1, stronger effect = lower value 1.03 | locus YHR027C, strain rpn1, stronger effect = lower value 1.01 | locus YHR030C, strain SLT2, stronger effect = lower value 1.02 and 0.99 | locus YHR079C, strain IRE1 (second series), stronger effect = lower value 0.979 | locus YHR079C, strain IRE1, stronger effect = lower value 0.997 | locus YHR094C, strain hxt1, stronger effect = lower value 0.983 | locus YHR129C, strain ARP1, stronger effect = lower value 1.02 | locus YHR142W, strain chs7, stronger effect = lower value 1.02 | locus YHR200W, strain rpn10, stronger effect = lower value 0.999 | locus YIL066C, strain RNR3, stronger effect = lower value 1.07 | locus YIL073C, strain SPO22, stronger effect = lower value 1 | locus YIL125W, strain kgd1, stronger effect = lower value 0.99 | locus YIR030C, strain dcg1, stronger effect = lower value 1.01 | locus YJL092W, strain hpr5, stronger effect = lower value 1.01 | locus YJL095W, strain BCK1 (second series), stronger effect = lower value 1 | locus YJL095W, strain BCK1, stronger effect = lower value 1.04 and 0.978 | locus YJL115W, strain asf1, stronger effect = lower value 1 | locus YJL129C, strain trk1, stronger effect = lower value 1.02 | locus YJL134W, strain LCB3, stronger effect = lower value 1.02 | locus YJL154C, strain vps35, stronger effect = lower value 1.02 | locus YJL164C, strain tpk1, stronger effect = lower value 1.01 | locus YJL166W, strain qcr8, stronger effect = lower value 1.01 | locus YJL168C, strain set2, stronger effect = lower value 0.977 | locus YJL187C, strain SWE1 (second series), stronger effect = lower value 1.03 | locus YJL187C, strain SWE1, stronger effect = lower value 1.01 | locus YJR066W, strain TOR1, stronger effect = lower value 0.9
